The campaign covered roughly 360,000 compounds. About 25,000 (6.9%) were called active. Where a call stands in place of a potency, no number is given. About 9% were inconclusive and are not listed. Calls follow the shape of the dose curve; as a rule, active = well fitted inhibition curve with a large enough effect; inconclusive = small, poorly fitted or top-dose-only effect; inactive = flat fitted curve, though single readings scatter. For the sample, actives were picked, then their nearest neighbours and some compounds at random.
Potency is read from the fitted curve at half-maximal effect.

Chain of Luciferin 4-monooxygenase (Photinus pyralis) (P08659 whole entry, looked up): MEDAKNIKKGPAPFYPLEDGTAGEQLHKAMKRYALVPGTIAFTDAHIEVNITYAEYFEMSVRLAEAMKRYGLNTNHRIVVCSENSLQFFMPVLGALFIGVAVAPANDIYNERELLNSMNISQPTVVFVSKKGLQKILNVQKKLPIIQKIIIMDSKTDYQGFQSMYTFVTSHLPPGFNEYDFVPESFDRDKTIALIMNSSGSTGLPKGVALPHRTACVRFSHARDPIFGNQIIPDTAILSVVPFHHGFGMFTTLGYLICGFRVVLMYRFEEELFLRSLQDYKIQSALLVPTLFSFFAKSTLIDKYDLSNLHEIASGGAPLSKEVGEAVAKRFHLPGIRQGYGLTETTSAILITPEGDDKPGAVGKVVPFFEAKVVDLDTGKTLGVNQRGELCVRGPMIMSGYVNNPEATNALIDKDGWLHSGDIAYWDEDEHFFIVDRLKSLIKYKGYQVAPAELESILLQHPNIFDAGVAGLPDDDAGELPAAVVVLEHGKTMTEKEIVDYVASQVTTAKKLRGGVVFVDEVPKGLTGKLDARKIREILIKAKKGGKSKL

For the experiment, the target named is Luciferin 4-monooxygenase (Photinus pyralis) (UniProt P08659). As to the kind of experiment: qHTS profiling assay for firefly luciferase inhibitor/activator using purifed enzyme and Km concentrations of substrates (counterscreen for miR-21 project). Also: nearly all actives have a fitted effect of over 55% in size. The conditions noted are these: purified FLuc, luminescence inhibition; series mostly up to 57.5 µM. Put shortly:
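Purified P. pyralis luciferase (10nM final) with 10uM D-luciferin and 10uM ATP (Km levels) in 50mM Tris acetate pH 7.5, 10mM Mg acetate, 0.01% Tween-20, 0.05% BSA; qHTS 6-point titration, ~60 µM downward; luminescence read.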
On the technique in general: qHTS replaces the single test concentration by a dilution series.
As for `CCOC(=O)c1ccc(-c2ccc(/C=C(\C#N)C(=O)Nc3ccc(C)cc3)o2)cc1`, the Potency result is “inactive”.
With `CCCn1c(NCc2ccccc2F)nc2ccccc21` the entry was “inactive”; with `O=c1oc2ccccc2cc1-c1csc(Nc2ccc(O)cc2)n1`, 5360 nM (active); with `COc1ccc(N2CCN(C(=O)C3CCCN(C(=O)c4cc5sccc5n4C)C3)CC2)cc1` (stereo not drawn), “inactive”.
As for `O=C(NCc1ccccc1)c1cccc(NC(=O)N2CCSc3ncccc32)c1`, the Potency result is “inactive”.
The result for `COc1ccc(C(=O)Nc2ccc(N3CCC(C)CC3)cc2)cc1Br` reads “inactive”; that for `COc1ccc(NC(=O)c2cc3cc(C)ccc3n2C)cc1`, “inactive”.
The result for `CC12C(=O)N(c3ccccc3)C(=O)C1C(c1ccccc1)N1CCCN12` (stereo not drawn) reads “inactive”.
With `CC(C)N1CCC(NC(=O)Nc2ccccc2)CC1` the entry was “inactive”; with `CN(Cc1ccccc1)C(=O)CCS(=O)(=O)c1cc(Br)cc2c1N(C(=O)C1CC1)CC2`, “inactive”.
With `COc1ccc(NC(=O)CN(C)C(=O)c2ccc(COc3ccccc3)o2)cc1`, the Potency result is “inactive”.
The result for `COc1ccc2nc(Nc3nc(-c4ccncc4)cs3)sc2c1` reads 1510 nM (active); that for `Cc1c(CNC2CCCCC2)c(C(=O)O)c(C)n1Cc1cccc(Cl)c1`, “inactive”.
With `Cc1ccc(C)c(OCC(=O)Nc2sc3c(c2C#N)CCCC3)c1C` the entry was “inactive”.
The result for `COc1ccc2nc(Nc3nc(-c4cc5ccccc5oc4=O)cs3)sc2c1` reads 849 nM (active); that for `Cc1cccc(NC(=O)C2CCN(S(=O)(=O)c3c(C)noc3/C=C/c3ccco3)CC2)c1`, “inactive”.
Turning to `CSc1ncccc1C(=O)NC1CCCCCC1`, the Potency entry was “inactive”.
The result for `CCNc1nc(-c2cc3ccccc3o2)cs1` reads 601 nM (active).
As for `Cc1cc(=O)oc2ccc(OCC(=O)O)cc12`, the Potency entry was “inactive”.
With `O=C(Nc1ccc(Cl)cc1)Nc1ccc(Oc2cccnc2)nc1` the entry was “inactive”; with `O=C(CCNC(=O)c1ccccc1Cl)NCc1ccco1`, “inactive”.
For `COc1ccc2nc(Nc3nc4cc5c(cc4s3)OCCO5)sc2c1`, the Potency is 9530 nM (active).
`COc1cccc(Cn2cc(/C=N/NC(=O)c3cc(O)cc(O)c3)c3ccccc32)c1`: the Potency was 26900 nM (active).
The result for `CCOc1c(CNCc2ccc(C(=O)O)cc2)cccc1OC` reads “inactive”.
With `COc1cc(C(=O)NCC(c2ccc(Cl)cc2)N2CCOCC2)cc(OC)c1OC` (stereo not drawn) the entry was “inactive”; with `CC(=O)c1ccc(NC(=O)CSc2c(C(C)C)cnc3c2c(=O)n(C)c(=O)n3C)cc1`, “inactive”; with `COc1ccc(C2=NN(C(=O)CSc3nnnn3C)C(c3ccco3)C2)cc1` (stereo not drawn), “inactive”.
In the case of `CCOC(=O)/C(C#N)=C/c1ccc(N2CCCCC2)cc1`, the Potency was 2690 nM (active).

The values are drawn from PubChem BioAssay AID588342 (National Center for Advancing Translational Sciences (NCATS), 2011).
